Assay outcomes from PubChem.
The list is not random: actives were taken first. Their share in the collection is about 19%.
TDP1 cell CPT = DT40-hTDP1 cell growth loss with CPT; chicken DT40 Tdp1-/-;hTDP1 cells + 20 nM CPT, ATP luminescence, 48 h; 12% of 420,000 active; Potency, µM (doses to about 46.2 µM), most hits filed as inhibitors; note: nearly all actives have a fitted effect of over 55% in size
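Cell growth measured by CellTiter-Glo luminescence after a minimum 48 h, 37 C compound exposure with 20 nM CPT in Tdp1-knockout DT40 cells stably expressing hTDP1, seeded 400/well; qHTS titration format.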
HT1080 IDH1KD tx = kills HT-1080 cells with IDH1 knockdown; HT-1080 IDH1 knockdown viability, ATP luminescence, 48 h; 2% of 360,000 active; Potency, µM (series often up to 46.1 µM), usual class: cytotoxic; AID 686971
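Using the IDH1-knockdown HT-1080 line run in the same batch and compound series as the NT line, viability after 48 h at 37 °C was determined by CellTiter-Glo luminescence and expressed as % activity.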
TDP1 cell noCPT = qHTS for Inhibitors of human tyrosyl-DNA phosphodiesterase 1 (TDP1): qHTS in cells in absence of CPT; AID 686978, 2013; DT40 Tdp1-/- hTDP1 cells, no CPT, ATP luminescence, 48 h; Potency, µM (highest dose often 46.2 µM), hits mostly inhibitors; 15% of 420,000 active; note: nearly all actives have a fitted effect of over 55% in size
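Chicken DT40 Tdp1-/- cells complemented with human TDP1, screened without camptothecin (DMSO vehicle only), 400 cells/well. Compounds pin-transferred, cells incubated at 37 °C for at least 48 hr. Growth read as ATP-dependent luminescence (CellTiter-Glo, 30 min at RT).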
IL1B secr inh = inflammasome signaling inhibition, IL-1 beta readout. THP-1 LPS/ATP IL-1B secretion, AlphaLISA, 16 h; hits give low values. activity change, % at 57.5 µM. 4.7% of 360,000 active. AID 743279; in the data active = activity change below about -50%; inconclusive = mostly about -30% to -49%
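THP-1 cells pretreated 1 hr with compounds (up to 57.5 uM final), then stimulated with LPS (250 ng/mL final) plus ATP (1.25 mM final); secreted IL-1B measured by AlphaLISA after 16 hr, decreased signal indicating inhibition.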
HT1080-NT tox = kills 2HG-producing HT-1080-NT fibrosarcoma cells; 1.6% of 360,000 active; HT-1080-NT fibrosarcoma viability, CellTiter-Glo ATP luminescence, 48 h; AID 686970; Potency, µM (series often up to 46.1 µM), actives largely listed as cytotoxic;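 note: NT is the 2HG producing partner of a matched IDH1 knockdown line; nearly all actives have a fitted effect of over 55% in size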
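750 cells/well, RPMI + 5% FBS; 2 h settle, compound pin-transfer, 48 h at 37 degrees C. CellTiter-Glo 10 min RT, luminescence. Normalized to DMSO and media-only wells.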
ELG1 DNA repair = ELG1-dependent DNA repair inhibition; Potency, µM (titrated, usually from 46.1 µM), most hits filed as inhibitors; HEK293T ELG1-luciferase reporter, luminescence, 16 h; DNA damage induced by 5-fluorouridine; 2.3% of 330,000 active; note: nearly all actives have a fitted effect of over 55% in size
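Reporter activity after DNA damage by 5-fluorouridine is monitored. Compound-treated cells incubate 16 hr at 37 °C, then ONE-Glo is added for 30 min before luminescence reading.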
Large screens that a line does not name were inactive. Unless noted, calls come from the whole dose curve; as a rule, active = well fitted curve in the direction sought with a large enough effect; inconclusive = small, poorly fitted or top-dose-only effect, or another doubt; inactive = no such curve, though single readings can be large; an effect the other way counts as inactive or inconclusive.

O=C(Nc1ccc(Cl)cc1)Nc1ccc2c(c1)N1CCN=C1S2	TDP1 cell CPT 23µM, HT1080 IDH1KD tx 33µM, TDP1 cell noCPT 21µM, IL1B secr inh -66, HT1080-NT tox 21µM, ELG1 DNA repair 23µM
O=S(=O)(c1ccccc1F)N1CCN(CCc2ccccc2)CC1	TDP1 cell noCPT inconclusive, ELG1 DNA repair inconclusive
COc1ccc(-c2nnc(SCC(=O)O)n2Cc2ccccc2)cc1	none
COc1ccccc1N1CCN(C(=O)C2CCCN(c3ncnc4c3nc3n4CCCCC3)C2)CC1 (configuration not stated)	TDP1 cell CPT 14.6µM, TDP1 cell noCPT 16.4µM
COCCn1nnnc1C(c1cc2ccc(C)cc2[nH]c1=O)N(Cc1ccco1)Cc1cccs1 (configuration not stated)	HT1080 IDH1KD tx inconclusive, HT1080-NT tox inconclusive, ELG1 DNA repair inconclusive
COc1cc2c(cc1OC)n(CC(=O)c1ccc(C)cc1C)c(=O)n1nc(CCn3nc(C)cc3C)nc21	none (no result: HT1080 IDH1KD tx, IL1B secr inh, HT1080-NT tox, ELG1 DNA repair)
C[C@@H]1CC=C[C@H]2[C@H]1C(=O)N(Cc1ccccc1)[C@H]2c1ccc(F)c(/C=C/c2ccccc2)c1	TDP1 cell CPT 8.2µM, HT1080 IDH1KD tx inconclusive, TDP1 cell noCPT 8.2µM, HT1080-NT tox inconclusive
COc1ccc(CNC(=O)CC23CC4CC(CC(C4)C2)C3)cc1OC	TDP1 cell CPT inconclusive
Cc1cc(C(=O)NC2CCCc3c2cnn3-c2ccc(C(C)(C)C)cc2)n[nH]1 (configuration not stated)	TDP1 cell CPT 21µM, TDP1 cell noCPT 12µM, ELG1 DNA repair inconclusive
O=C(c1cc2sccc2n1Cc1ccccc1)N1CCN(c2nc3ccccc3s2)CC1	TDP1 cell CPT 15µM, HT1080 IDH1KD tx 8.2µM, TDP1 cell noCPT 15µM
O=C(CSc1nnc(-c2ccc(Cl)s2)o1)N1CCCc2ccccc21	TDP1 cell CPT inconclusive, TDP1 cell noCPT 16µM
O=C(COc1cccc2c1CCNC2=O)Nc1cccc(C(F)(F)F)c1	TDP1 cell CPT 8.2µM, TDP1 cell noCPT 16µM
CCC1=C(OC(=O)N(CC)CC)N2C(=O)OC(=NCC3CC3)[C@]2(Cc2ccccc2)[C@H]2C1=CC[C@H]1C(=O)N(C)C(=O)[C@H]12	TDP1 cell CPT 18µM, TDP1 cell noCPT 18µM
O=C(COC(=O)[C@@H]1CCCN1C(=O)c1cccs1)Nc1cccc([N+](=O)[O-])c1	none
NC(=O)c1c(N)sc2c1CCCC2	none
O=C(N[C@H]1c2ccccc2C[C@H]1O)[C@H]1O[C@@H](n2ccc(=O)[nH]c2=O)[C@H](O)[C@@H]1O	none (no result: ELG1 DNA repair)
CCC(c1nnnn1Cc1ccccc1)N(Cc1ccco1)Cc1cc2cc(OC)ccc2[nH]c1=O (configuration not stated)	TDP1 cell CPT 16µM, HT1080 IDH1KD tx inconclusive, TDP1 cell noCPT 21µM, IL1B secr inh -54, HT1080-NT tox inconclusive, ELG1 DNA repair inconclusive
CCCCC1C(=O)CC[C@H]2[C@@H]1CC(=O)[C@@H]2C/C=C\CCCC(=O)O (some centres not stated)	TDP1 cell CPT inconclusive, HT1080 IDH1KD tx inconclusive, TDP1 cell noCPT 21µM, IL1B secr inh inconclusive, HT1080-NT tox inconclusive
COc1cc(C(=O)N2CCN(C(=O)c3cccc4ccccc34)CC2)cc(OC)c1OC	HT1080 IDH1KD tx inconclusive
CC(=O)Nc1c2c3c(cccc3n(C)c1=O)C(=O)c1ccccc1-2	none
C=CCn1c(C)cc(C(=O)COc2ncnc3sccc23)c1C	TDP1 cell CPT inconclusive, HT1080 IDH1KD tx inconclusive, TDP1 cell noCPT 16µM, ELG1 DNA repair inconclusive
Cc1ccccc1N(C)C(=O)C1CCCN(c2ncnc3c2nc2n3CCCCC2)C1 (configuration not stated)	TDP1 cell CPT inconclusive, TDP1 cell noCPT 23.1µM
COCCNC(=O)CN(C(=O)CCC(=O)Nc1ccccn1)c1ccc(C)cc1C	none
CCCn1c(SCc2nc(-c3ccccc3C)no2)nnc1-c1ccc(Cl)cc1	TDP1 cell CPT 13µM, TDP1 cell noCPT 16µM (no result: HT1080 IDH1KD tx, IL1B secr inh, HT1080-NT tox, ELG1 DNA repair)
O=C(CNC(=O)C1CCCCC1)OCC(=O)c1cccc(Cl)c1	none
COc1ccccc1NC(=O)c1c(N=Cc2c(O)ccc3ccccc23)cnn1C	TDP1 cell CPT 8.2µM, HT1080 IDH1KD tx 5.8µM, TDP1 cell noCPT 6.5µM, HT1080-NT tox 8.2µM, ELG1 DNA repair inconclusive
O=[N+]([O-])c1ccc(CNCc2cc(Cl)ccc2O)cc1	TDP1 cell CPT inconclusive, TDP1 cell noCPT inconclusive, ELG1 DNA repair inconclusive
C[C@@H]1C[C@H]2[C@@H]3CCC4=CC(=O)C=C[C@]4(C)[C@@]3(Cl)[C@@H](O)C[C@]2(C)[C@@]1(OC(=O)c1ccco1)C(=O)CCl	TDP1 cell CPT 16µM, HT1080 IDH1KD tx inconclusive, TDP1 cell noCPT 12µM, IL1B secr inh -89, HT1080-NT tox 16µM
CCC(c1nnnn1CCOC)N(Cc1ccc(C)cc1)Cc1cc2cc(OC)ccc2[nH]c1=O (configuration not stated)	TDP1 cell CPT inconclusive, TDP1 cell noCPT 7.3µM, ELG1 DNA repair inconclusive
COc1cccc(C(=O)Oc2ccc3ccc(O)cc3c2)c1	none
Cc1ccccc1NC(=O)c1c(C)oc2ccc(O)c(CN(C)Cc3ccccc3)c12	TDP1 cell CPT 8.2µM, TDP1 cell noCPT 6.5µM (no result: HT1080 IDH1KD tx, IL1B secr inh, HT1080-NT tox, ELG1 DNA repair)
COc1ccc(Cn2c(CO)cnc2SCc2ccc(C)cc2)cc1	TDP1 cell CPT 18.4µM, TDP1 cell noCPT inconclusive (no result: HT1080 IDH1KD tx, IL1B secr inh, HT1080-NT tox, ELG1 DNA repair)
O=C1C(=Cc2ccccc2[N+](=O)[O-])Cc2ccccc21	TDP1 cell CPT 2.6µM, HT1080 IDH1KD tx inconclusive, TDP1 cell noCPT 3.3µM, IL1B secr inh -103, HT1080-NT tox inconclusive (no result: ELG1 DNA repair)
CC[C@@]1(C(=O)OC)N[C@H](CN(C)S(=O)(=O)c2ccc(-c3ccccc3)cc2)[C@@H]2C(=O)N(Cc3ccccc3)C(=O)[C@@H]21	none
Cc1cccc(OCCSc2nnc(-c3cccs3)o2)c1	TDP1 cell noCPT inconclusive (no result: HT1080 IDH1KD tx, IL1B secr inh, HT1080-NT tox, ELG1 DNA repair)
Cc1ccc(Cc2c(-c3ccc(F)cc3)nc3ccc(Br)cn23)cc1	TDP1 cell CPT inconclusive, TDP1 cell noCPT inconclusive (no result: ELG1 DNA repair)
COc1ccc(/C=C/C(=O)c2c(O)cc(C)oc2=O)c(OC)c1	TDP1 cell CPT inconclusive, HT1080 IDH1KD tx inconclusive, TDP1 cell noCPT inconclusive, ELG1 DNA repair inconclusive
CCOC(=O)N1CN(C(=O)OCC)CN(C(=O)OCC)C1	none
CCN(CCCNC(=O)CN1N=C(c2ccc(OC)cc2)CCC1=O)c1cccc(C)c1	TDP1 cell CPT inconclusive, TDP1 cell noCPT 18µM (no result: HT1080 IDH1KD tx, IL1B secr inh, HT1080-NT tox, ELG1 DNA repair)
Cc1csc(NC(=O)c2nn(C)c(C)c2[N+](=O)[O-])n1	ELG1 DNA repair inconclusive
Cn1cc(-c2nc3cnc(OCc4ccccc4)nc3n(CCC#N)c2=O)c2ccccc21	none (no result: HT1080 IDH1KD tx, IL1B secr inh, HT1080-NT tox, ELG1 DNA repair)
Cc1cc(C(=O)CN2CCC(C)CC2)c(C)n1-c1ccccc1F	TDP1 cell CPT inconclusive, TDP1 cell noCPT 16µM, ELG1 DNA repair inconclusive
CCOC(=O)N1CCN(C(=O)CCl)CC1	TDP1 cell CPT inconclusive, HT1080 IDH1KD tx inconclusive, TDP1 cell noCPT inconclusive, IL1B secr inh -92, HT1080-NT tox inconclusive
